# In all, about 68,000 sequences were measured (“fluorescence intensity (a.u.)”: median about 9,100, highest 2% from about 16,000 on). Shown is part of a subset that was picked to be rich in the highest values.
# Target: OsWRKY34 (Oryza sativa, UniProt Q0JBA9 1-250)
# Experiment: protein-binding microarray (RPBM); PBS, 2% BSA, 51.3 ng/ul salmon testes DNA, 50 uM zinc acetate, 200 nM TF, 25 C, 1 h; high values mean tight binding
# Conditions: protein: recombinant; tags: N-terminal polyhistidine and DsRed monomer fusion (pET32a); label: CyDye5-dUTP incorporated in the synthesized complementary strand; 3' TTTTT single-stranded linker to array surface; dsDNA, one strand shown
# In short: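 Binding signal is reported as fluorescence intensity per feature (arbitrary units) from an Axon 4000B scanner. Incubation used 200 nM of each Ni–NTA-purified, N-terminally polyhistidine- and DsRed-fused transcription factor from E. coli BL21-CodonPlus on a double-stranded custom Agilent array for 1 h at 25 °C, with 50 µM zinc acetate in the buffer, followed by washing.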
# Sequence of OsWRKY34 (Q0JBA9 entry or part of it): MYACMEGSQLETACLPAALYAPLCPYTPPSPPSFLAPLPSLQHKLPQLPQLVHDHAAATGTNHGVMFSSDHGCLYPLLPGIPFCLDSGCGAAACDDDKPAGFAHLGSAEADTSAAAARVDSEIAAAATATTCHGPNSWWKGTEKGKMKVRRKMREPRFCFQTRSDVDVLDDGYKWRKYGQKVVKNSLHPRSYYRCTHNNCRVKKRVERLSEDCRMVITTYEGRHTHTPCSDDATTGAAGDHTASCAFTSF
row,Sequence,binding signal
1,TTTGCTGCTGCTGCTTCTAGGGTTAGGGTTTGGGGTGGGGCGGAGTCACCTAGTGCAG,22100 fluorescence intensity (a.u.)
2,GATAGTGTCCCACGCATGCGTCCACGAGTCCTCGACGCAACGGAGTCACCTAGTGCAG,9120 fluorescence intensity (a.u.)
3,ATCGCGAAGTTCGCGACCCGATTCCTCTCCGCCCGCCATGCGGAGTCACCTAGTGCAG,8380 fluorescence intensity (a.u.)
4,ATTATGCATTTATTTTATTTGAAACTTTAATGCTTTTTTTCGGAGTCACCTAGTGCAG,8110 fluorescence intensity (a.u.)
5,ATAAATGACGCCGTTGATTTTTTCTCACATGTTTGACCATCGGAGTCACCTAGTGCAG,10500 fluorescence intensity (a.u.)
6,TATTTTAATGTATGATGCCGTTGACTTTTTAACCAACGTTCGGAGTCACCTAGTGCAG,27000 fluorescence intensity (a.u.)
7,CTGATCTTAACTCCGTGTTTTTCCGCGTTCTCTTTCGTTCCGGAGTCACCTAGTGCAG,19600 fluorescence intensity (a.u.)
8,AATCGATTCTCCACTACTCTCTCGTCATTGTTCCCATGTTCGGAGTCACCTAGTGCAG,20100 fluorescence intensity (a.u.)
9,ACACTTTGACTCTTTGATTTAGTAAGCTCGAGTTTATTTTCGGAGTCACCTAGTGCAG,9030 fluorescence intensity (a.u.)
10,GCTTGGGGTGGAATCGCGTGGACAGCGTGGGCCTCAGTCACGGAGTCACCTAGTGCAG,12000 fluorescence intensity (a.u.)
11,TCCTACCTACAGCTATAGCTGCGTGCCGGGGTTGGGGCTGCGGAGTCACCTAGTGCAG,8750 fluorescence intensity (a.u.)
12,ATATCATGTTTATTATCTTGTTATTTTGGATTAAAATATGCGGAGTCACCTAGTGCAG,9720 fluorescence intensity (a.u.)
13,CTGTATTCATTAGGGTGGGACTGTATACTATAGTTATTATCGGAGTCACCTAGTGCAG,15700 fluorescence intensity (a.u.)
14,AAAAAGTCAACGGCGTCAAACATTTAGGGATGGAGGGAGTCGGAGTCACCTAGTGCAG,8190 fluorescence intensity (a.u.)
15,TGTACATGTGTTTGATTTTGCTTGTGGTTGCCGTGGATTTCGGAGTCACCTAGTGCAG,11500 fluorescence intensity (a.u.)
16,GGGCTTATTTTTTTTTTTTAACTTTGTTATGCTCTAGAAACGGAGTCACCTAGTGCAG,20100 fluorescence intensity (a.u.)
17,TGCGCTCATGGCCATCCATTTTCTTCTTCTTCTTTTTTTTCGGAGTCACCTAGTGCAG,10300 fluorescence intensity (a.u.)
18,GGGTTTGGGGATCGATTGATTTATAGGCTTTTTTGTTTTTCGGAGTCACCTAGTGCAG,8810 fluorescence intensity (a.u.)
19,TCCACATCATCCGACCAACTCTACCAGCCATTCCACCCGCCGGAGTCACCTAGTGCAG,9160 fluorescence intensity (a.u.)
20,CAACCCCTTACTTCATCACCTACTCATGTCAACACATAGCCGGAGTCACCTAGTGCAG,8850 fluorescence intensity (a.u.)
21,TTATTATGGTTATATTGTACTAATTCATTGTCCAGGTTTTCGGAGTCACCTAGTGCAG,8430 fluorescence intensity (a.u.)
22,ATTTATAGAGGTTGGGTGTGCATGTGTGGTGAGCATATTTCGGAGTCACCTAGTGCAG,8820 fluorescence intensity (a.u.)
23,TTCCTGGTTGCTTCTTTTGCAGTTTTTTTTTTCCCTTCCTCGGAGTCACCTAGTGCAG,10100 fluorescence intensity (a.u.)

row,Sequence,binding signal
1,GTTGGAGTTGGAGGAGGTGGTGCCGTGGTGGGGATTGATGCGGAGTCACCTAGTGCAG,10500 fluorescence intensity (a.u.)
2,CGCCACCACTGCTGCCATCGTCAACATCCTATATGATTTTCGGAGTCACCTAGTGCAG,13400 fluorescence intensity (a.u.)
3,ACACCGGCCGCCGAGCTCGCCTCCTCTCTTGTCGCCCACACGGAGTCACCTAGTGCAG,10100 fluorescence intensity (a.u.)
4,AAGGACCCGTTCTATCTGGTTTTGCGGTTGAAGGATAGAACGGAGTCACCTAGTGCAG,28000 fluorescence intensity (a.u.)
5,CCCACATTTTTTCTTCTCACTTATATGTGGGTCCCATAATCGGAGTCACCTAGTGCAG,8640 fluorescence intensity (a.u.)
6,CGTATTTTAATATATGACGCCCGCCGTTGACTTTTTGTCTCGGAGTCACCTAGTGCAG,27800 fluorescence intensity (a.u.)
7,GCGGAGGAGGTGGTGGTGGTGGAGGAGGAGGAGGCCAAGGCGGAGTCACCTAGTGCAG,19300 fluorescence intensity (a.u.)
8,GGAGGAGGTGGAGGCGCTGCTGGTGGTGGAGGCCGTGGTGCGGAGTCACCTAGTGCAG,8020 fluorescence intensity (a.u.)
9,TTCATGGAGTCTACTACTCTACTCCCTCTATTTTCAAATACGGAGTCACCTAGTGCAG,9010 fluorescence intensity (a.u.)
10,CTCCTGCCTGGGTTTGGTTTGGTTTGGCTTTGCTTCTTCCCGGAGTCACCTAGTGCAG,36800 fluorescence intensity (a.u.)
11,ACATTTCTGTTATTCCCCGCGGACAAGTCACAACTACTTCCGGAGTCACCTAGTGCAG,9830 fluorescence intensity (a.u.)
12,TTTTTTTCTCCTCATTATTCTTCTTTTCTTTCTCTATATTCGGAGTCACCTAGTGCAG,9180 fluorescence intensity (a.u.)
13,TTCAGAGTATTGTGATCCTTAAATCGAACCGTTGACTCTACGGAGTCACCTAGTGCAG,9490 fluorescence intensity (a.u.)
14,CTTCTGCTGCTTCTCTCTCTCTCTCTGTGTCTAGTCTACCCGGAGTCACCTAGTGCAG,9420 fluorescence intensity (a.u.)
15,ACCAGCTTTCTTTCTCGTGCTTTCCTCTTCTTCTTTTTTTCGGAGTCACCTAGTGCAG,10900 fluorescence intensity (a.u.)
16,ACATATTGGTTGACTTTTTGCCGGGTCCACCGATTGGCACCGGAGTCACCTAGTGCAG,17700 fluorescence intensity (a.u.)
17,ACATGCAACAGTGTGTCGTGCTTGTATTTCTGTTATCTGACGGAGTCACCTAGTGCAG,8660 fluorescence intensity (a.u.)
18,GGCTGCCTCCTCTCCTCATCCCTGCACCTACACTCCAATACGGAGTCACCTAGTGCAG,8530 fluorescence intensity (a.u.)
19,TCCTGTCCAGTCTCCACTCGCAAACCCTTCTCGCCGCCATCGGAGTCACCTAGTGCAG,10400 fluorescence intensity (a.u.)
20,GATTTTGACTTTTTACTTGCACTGTTTGACCATTCATATTCGGAGTCACCTAGTGCAG,16300 fluorescence intensity (a.u.)
21,AACCGAAATCACTTTGGCAGCATGTTTTCCTCTGTAACCACGGAGTCACCTAGTGCAG,9350 fluorescence intensity (a.u.)
22,GAGGGCGGAGGAGGTGGTGAGGGAGGAGGTGCGGAGGCTGCGGAGTCACCTAGTGCAG,8320 fluorescence intensity (a.u.)

# — article PMC7819943, “Rice protein-binding microarrays: a tool to detect cis-acting elements near promoter regions in rice”
